Measured values reported in article PMC7862700, “An all-to-all approach to the identification of sequence-specific readers for epigenetic DNA modifications on cytosine”.

Columns and labels:
Experiment in all cases: DAPPL (digital affinity profiling via proximity ligation, sequencing); 10 mM Tris-HCl pH 7.5, 50 mM NaCl, 1 mM DTT, 4% glycerol, room temperature, 30 min; GST-TFs on glutathione beads, 16-mer random dsDNA library, 0.1% formaldehyde crosslink after washing; high values mean tight binding
Conditions in all cases: protein: recombinant; tags: N-terminal GST; dsDNA, one strand shown
ERF = target: T1, ERF (Homo sapiens, UniProt P50548 1-548)
T1 sequence: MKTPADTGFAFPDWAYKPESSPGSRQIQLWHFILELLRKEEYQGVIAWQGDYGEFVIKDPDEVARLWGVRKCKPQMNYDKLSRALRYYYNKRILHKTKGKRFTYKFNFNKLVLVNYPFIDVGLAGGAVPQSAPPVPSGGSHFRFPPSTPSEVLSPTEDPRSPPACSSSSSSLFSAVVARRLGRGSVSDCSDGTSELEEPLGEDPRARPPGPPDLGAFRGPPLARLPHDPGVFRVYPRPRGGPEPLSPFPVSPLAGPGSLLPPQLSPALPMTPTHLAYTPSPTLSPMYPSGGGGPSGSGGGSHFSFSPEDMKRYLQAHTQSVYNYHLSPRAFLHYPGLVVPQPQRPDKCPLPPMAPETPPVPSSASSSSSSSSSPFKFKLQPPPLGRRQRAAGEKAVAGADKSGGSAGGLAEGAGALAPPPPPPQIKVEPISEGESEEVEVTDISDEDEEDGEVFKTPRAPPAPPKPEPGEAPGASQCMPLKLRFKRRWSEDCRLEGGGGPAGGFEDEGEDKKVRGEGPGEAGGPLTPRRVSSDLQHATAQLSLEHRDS
Procedure, shortened: (§1)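 Pools were built from human transcription factors expressed in yeast as GST fusions, captured on glutathione beads and DNA-barcoded, along with a tag-only sample. Incubation with 200 nmole of a 16-mer random double-stranded DNA library lasted 30 min at room temperature in Tris/NaCl/DTT/glycerol buffer, and was followed by washing, 0.1% formaldehyde crosslinking, proximity ligation, PCR amplification and Illumina NextSeq500 sequencing. Binding signal is the quotient of each hexamer's read frequency for a factor and its frequency for the tag-only sample.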

ETV3L = target: T2, ETV3L (Homo sapiens, UniProt Q6ZN32 1-361)
T2 sequence: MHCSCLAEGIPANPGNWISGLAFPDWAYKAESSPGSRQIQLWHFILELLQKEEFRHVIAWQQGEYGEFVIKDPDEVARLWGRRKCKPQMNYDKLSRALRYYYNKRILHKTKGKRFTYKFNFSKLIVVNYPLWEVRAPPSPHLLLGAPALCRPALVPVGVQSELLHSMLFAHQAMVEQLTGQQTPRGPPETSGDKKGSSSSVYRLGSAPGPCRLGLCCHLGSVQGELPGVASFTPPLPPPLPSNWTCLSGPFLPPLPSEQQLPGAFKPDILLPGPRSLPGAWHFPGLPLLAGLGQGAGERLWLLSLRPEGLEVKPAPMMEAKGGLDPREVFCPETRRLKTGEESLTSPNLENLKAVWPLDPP
Procedure, shortened: as §1

ETS2 = target: T3, ETS2 (Homo sapiens, UniProt P15036 1-469)
T3 sequence: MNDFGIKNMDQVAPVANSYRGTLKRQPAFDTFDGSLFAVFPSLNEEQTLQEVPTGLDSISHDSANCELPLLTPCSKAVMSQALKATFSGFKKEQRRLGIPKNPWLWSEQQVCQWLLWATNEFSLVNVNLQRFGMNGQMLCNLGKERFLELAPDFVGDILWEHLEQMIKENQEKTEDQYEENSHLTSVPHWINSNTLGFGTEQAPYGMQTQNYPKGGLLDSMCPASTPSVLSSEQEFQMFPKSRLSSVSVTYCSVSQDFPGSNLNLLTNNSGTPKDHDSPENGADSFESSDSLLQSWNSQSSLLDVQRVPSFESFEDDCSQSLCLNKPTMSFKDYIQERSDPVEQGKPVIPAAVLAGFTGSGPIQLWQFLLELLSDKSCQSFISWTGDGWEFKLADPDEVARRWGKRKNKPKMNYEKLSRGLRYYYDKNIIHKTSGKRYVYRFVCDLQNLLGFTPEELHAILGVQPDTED
Procedure, shortened: as §1

SPDEF = target: T4, SPDEF (Homo sapiens, UniProt O95238 1-335)
T4 sequence: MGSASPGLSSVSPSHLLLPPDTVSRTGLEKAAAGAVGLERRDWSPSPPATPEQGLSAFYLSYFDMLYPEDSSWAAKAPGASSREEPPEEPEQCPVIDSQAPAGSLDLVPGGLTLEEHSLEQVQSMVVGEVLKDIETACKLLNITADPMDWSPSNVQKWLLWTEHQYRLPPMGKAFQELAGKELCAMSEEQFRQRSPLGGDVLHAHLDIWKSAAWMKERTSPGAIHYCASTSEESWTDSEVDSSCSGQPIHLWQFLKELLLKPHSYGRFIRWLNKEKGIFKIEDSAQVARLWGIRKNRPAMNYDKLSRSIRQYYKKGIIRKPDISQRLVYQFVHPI
Procedure, shortened: as §1

ETV7 = target: T5, ETV7 (Homo sapiens, UniProt Q9Y603 1-341)
T5 sequence: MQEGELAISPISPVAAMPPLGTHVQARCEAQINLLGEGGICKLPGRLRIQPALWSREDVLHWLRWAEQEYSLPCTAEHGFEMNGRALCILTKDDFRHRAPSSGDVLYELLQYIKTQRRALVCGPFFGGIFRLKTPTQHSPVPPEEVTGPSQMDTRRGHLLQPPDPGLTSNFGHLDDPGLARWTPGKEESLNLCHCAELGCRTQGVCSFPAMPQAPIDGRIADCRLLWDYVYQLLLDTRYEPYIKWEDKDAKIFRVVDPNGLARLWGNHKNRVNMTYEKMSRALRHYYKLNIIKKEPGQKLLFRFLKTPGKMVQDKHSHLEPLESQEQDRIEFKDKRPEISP
Procedure, shortened: as §1

ELF5 = target: T6, ELF5 (Homo sapiens, UniProt Q9UKW6-2 1-255)
T6 sequence: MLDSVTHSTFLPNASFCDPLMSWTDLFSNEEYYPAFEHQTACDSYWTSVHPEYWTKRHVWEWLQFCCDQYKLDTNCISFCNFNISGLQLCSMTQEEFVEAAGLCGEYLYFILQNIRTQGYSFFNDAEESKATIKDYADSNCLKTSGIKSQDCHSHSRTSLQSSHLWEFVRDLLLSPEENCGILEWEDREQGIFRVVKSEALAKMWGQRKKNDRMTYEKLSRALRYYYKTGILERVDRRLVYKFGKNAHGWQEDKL
Procedure, shortened: as §1

ETV3 = target: T7, ETV3 (Homo sapiens, UniProt P41162-2 1-143)
T7 sequence: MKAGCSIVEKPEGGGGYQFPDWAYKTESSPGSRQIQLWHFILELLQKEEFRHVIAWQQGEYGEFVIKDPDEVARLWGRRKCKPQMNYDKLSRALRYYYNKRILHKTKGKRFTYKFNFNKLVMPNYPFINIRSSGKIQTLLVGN
Procedure, shortened: as §1

ETV6 = ETV6 (Homo sapiens, UniProt P41212 1-452)
Chain of ETV6 (P41212 whole entry): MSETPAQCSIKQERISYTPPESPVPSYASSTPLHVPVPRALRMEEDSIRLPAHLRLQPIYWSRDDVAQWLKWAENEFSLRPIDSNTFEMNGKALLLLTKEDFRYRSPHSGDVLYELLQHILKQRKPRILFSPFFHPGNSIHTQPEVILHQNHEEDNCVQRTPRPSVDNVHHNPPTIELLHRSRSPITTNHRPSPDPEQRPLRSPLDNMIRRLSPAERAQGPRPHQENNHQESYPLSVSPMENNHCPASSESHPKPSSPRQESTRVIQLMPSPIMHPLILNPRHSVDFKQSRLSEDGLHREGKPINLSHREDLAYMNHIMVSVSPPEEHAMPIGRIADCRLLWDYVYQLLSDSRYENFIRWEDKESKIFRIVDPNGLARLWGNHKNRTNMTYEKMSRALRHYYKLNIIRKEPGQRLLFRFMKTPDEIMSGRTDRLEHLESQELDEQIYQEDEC
Procedure, shortened: as §1

| Sequence | binding signal (ERF) | binding signal (ETV3L) | binding signal (ETS2) | binding signal (SPDEF) | binding signal (ETV7) | binding signal (ELF5) | binding signal (ETV3) | binding signal (ETV6) |
| --- | --- | --- | --- | --- | --- | --- | --- | --- |
| CCTCAG | 1.35 fold enrichment (6-mer frequency, TF over GST control) | 1.27 fold enrichment (6-mer frequency, TF over GST control) | 1.25 fold enrichment (6-mer frequency, TF over GST control) | 1.1 fold enrichment (6-mer frequency, TF over GST control) | 1.1 fold enrichment (6-mer frequency, TF over GST control) | 1.14 fold enrichment (6-mer frequency, TF over GST control) | 1.17 fold enrichment (6-mer frequency, TF over GST control) | 1.15 fold enrichment (6-mer frequency, TF over GST control) |
| TCCGCA | 1.95 fold enrichment (6-mer frequency, TF over GST control) | 2.08 fold enrichment (6-mer frequency, TF over GST control) | 2.26 fold enrichment (6-mer frequency, TF over GST control) | 2.24 fold enrichment (6-mer frequency, TF over GST control) | 1.98 fold enrichment (6-mer frequency, TF over GST control) | 2.61 fold enrichment (6-mer frequency, TF over GST control) | 2.27 fold enrichment (6-mer frequency, TF over GST control) | 2.18 fold enrichment (6-mer frequency, TF over GST control) |
| GACCTT | 1.5 fold enrichment (6-mer frequency, TF over GST control) | 1.64 fold enrichment (6-mer frequency, TF over GST control) | 1.49 fold enrichment (6-mer frequency, TF over GST control) | 1.66 fold enrichment (6-mer frequency, TF over GST control) | 1.41 fold enrichment (6-mer frequency, TF over GST control) | 1.62 fold enrichment (6-mer frequency, TF over GST control) | 1.5 fold enrichment (6-mer frequency, TF over GST control) | 1.5 fold enrichment (6-mer frequency, TF over GST control) |
| TGTTTT | 1.26 fold enrichment (6-mer frequency, TF over GST control) | 1.37 fold enrichment (6-mer frequency, TF over GST control) | 1.36 fold enrichment (6-mer frequency, TF over GST control) | 1.41 fold enrichment (6-mer frequency, TF over GST control) | 1.28 fold enrichment (6-mer frequency, TF over GST control) | 1.48 fold enrichment (6-mer frequency, TF over GST control) | 1.46 fold enrichment (6-mer frequency, TF over GST control) | 1.39 fold enrichment (6-mer frequency, TF over GST control) |
| GCTATA | 1.16 fold enrichment (6-mer frequency, TF over GST control) | 1.08 fold enrichment (6-mer frequency, TF over GST control) | 1.14 fold enrichment (6-mer frequency, TF over GST control) | 1.21 fold enrichment (6-mer frequency, TF over GST control) | 1.18 fold enrichment (6-mer frequency, TF over GST control) | 1.15 fold enrichment (6-mer frequency, TF over GST control) | 1.18 fold enrichment (6-mer frequency, TF over GST control) | 1.14 fold enrichment (6-mer frequency, TF over GST control) |
| CATCCT | 1.49 fold enrichment (6-mer frequency, TF over GST control) | 1.69 fold enrichment (6-mer frequency, TF over GST control) | 1.61 fold enrichment (6-mer frequency, TF over GST control) | 2.33 fold enrichment (6-mer frequency, TF over GST control) | 1.5 fold enrichment (6-mer frequency, TF over GST control) | 2.13 fold enrichment (6-mer frequency, TF over GST control) | 1.86 fold enrichment (6-mer frequency, TF over GST control) | 1.65 fold enrichment (6-mer frequency, TF over GST control) |
| TCCTGC | 1.43 fold enrichment (6-mer frequency, TF over GST control) | 1.71 fold enrichment (6-mer frequency, TF over GST control) | 1.65 fold enrichment (6-mer frequency, TF over GST control) | 1.98 fold enrichment (6-mer frequency, TF over GST control) | 1.69 fold enrichment (6-mer frequency, TF over GST control) | 2.12 fold enrichment (6-mer frequency, TF over GST control) | 1.73 fold enrichment (6-mer frequency, TF over GST control) | 1.77 fold enrichment (6-mer frequency, TF over GST control) |
